Activity calls are given as the source filed them. Unless noted, how the calls were made is not given here.

Here are results for five compounds from PubChem BioAssay.

Experiment [1] relates to Wnt5a (protein binding on small-molecule microarray). Description: Wnt5a binders on small-molecule microarray, primary screen, biophysical, 635/667 nm fluorescence (AID 1142).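 Further: fluorescence read at 667 nm with signal to noise per printed feature.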 The settings on record: 635 nm fluorescence, higher = more signal.
A short description of experiment [2]: cell viability in Huh7 cells, primary screen, cytotoxicity control for HCV replication inhibitor project, CellTiter-Glo luminescence, basal, 48 h (AID 1143).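 Further: Huh7 hepatoma cells carrying a hepatitis C replication reporter with no stimulus; test concentration not given here.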 Particulars: Huh7 HCV replicon, higher = more signal, called active from +8 up or from −8 down.
Experiment [3] is described as follows: P. aeruginosa biofilm formation inhibitors, primary screen, PAO1 strain, BacTiter-Glo luminescence, LB-PBS (AID 1144). Particulars: 12 h, higher = more signal.
Experiment [4] can be described thus: CREB reporter modulators without forskolin, primary screen, cell-based, PC12, CRE-LacZ reporter, unstimulated (AID 1145). The settings on record: no forskolin, luminescence, 4.5 h, higher = more signal, called active from +8 up or from −8 down.
Experiment [5] can be described thus: CREB reporter modulators under forskolin, primary screen, cell-based, PC12, CRE-LacZ reporter, forskolin-stimulated (AID 1146).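 Further: PC12 cells with 6xCRE LacZ reporter stimulated by forskolin 10 µM; beta-galactosidase reporter signal reflecting CREB driven transcription.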 Particulars: luminescence, 4.5 h, higher = more signal, called active from +8 up or from −8 down.
In experiment [6] the target is Streptavidin (Streptomyces avidinii) (UniProt P22629). Description: streptavidin binders on small-molecule microarray, primary screen, artefact control for SMM compound annotation, biophysical, 635/667 nm fluorescence (AID 1147).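 Further: signal reflects streptavidin binding to arrayed compounds as a control protein.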 Particulars: streptavidin binding, higher = more signal.
A short description of experiment [7]: small-molecule binders of probe aInhba, primary screen, biochemical, small-molecule microarray, 635/667 nm fluorescence (AID 1148).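 Further: score merges 667nm spot fluorescence with signal-to-noise for antibody binding to printed compounds.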 Particulars: higher = more signal.
For experiment [8], the target named is Torsin-1A (Homo sapiens) (UniProt O14656). Description: torsin A binders from cell lysate, primary screen, small-molecule microarray, wild-type, 635/667 nm (AID 1149). Particulars: COS7 hTOR1A-WT lysate, 635 nm fluorescence, higher = more signal.
Experiment [9] has the same target. Description: small-molecule binders of mutant TOR1A in lysate, primary screen, cell lysate, small-molecule microarray, COS7 lysate, 635/667 nm fluorescence (AID 1150).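 Further: score pools 667 nm emission and signal to noise measuring lysate protein binding.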 Particulars: COS7 hTOR1A mutant lysate, 635 nm fluorescence, higher = more signal.
The test system of experiment [10] is Sonic hedgehog protein (Shh). Description: small-molecule binders of Shh protein, primary screen, biochemical, small-molecule microarray, 635/667 nm fluorescence (AID 1151).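 Further: Shh protein binding to compounds spotted on small-molecule microarray slides; score combines spot fluorescence intensity with signal-to-noise across triplicate slides.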 The settings on record: small-molecule microarray binding, 635 nm fluorescence; higher = more signal.
The nature of experiment [11]: E. coli DRC41 culture turbidity changes, primary screen, E. coli filamentation inducer project, strain DRC41, OD650, 48 h (AID 1152).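 Further: E. coli MC1000 strain DRC41 lacking acrAB efflux pump and sulA.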 The settings on record: E. coli DRC41 (acrAB sulA), higher = more signal, called active from +8 up or from −8 down.
Experiment [12] is described as follows: small-molecule binders of probe aLefty1, primary screen, biochemical, small-molecule microarray, 635/667 nm fluorescence (AID 1153).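 Further: score merges spot fluorescence with signal-to-noise ratio from the scanned slide images.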 Particulars: higher = more signal.
The nature of experiment [13]: PSAC antagonists in infected red cells, primary screen, cell-based, P. falciparum Indochina, OD700, 1 h (AID 1154). Particulars: P. falciparum Indochina infected RBC osmotic lysis, higher = more signal, called active from +8 up or from −8 down.
Experiment [14] is described as follows: PSAC antagonists in infected red cells, primary screen, cell-based, P. falciparum Indochina, OD700, 2 h (AID 1155).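 Further: lysis reports solute entry through the parasite surface anion channel PSAC; channel blockers reduce lysis of infected cells.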 The settings on record: P. falciparum Indochina infected erythrocytes, osmotic lysis OD700; higher = more signal, called active from +8 up or from −8 down.
A short description of experiment [15]: osmotic lysis modulators in infected erythrocytes, primary screen, PSAC antagonist project, cell-based, P. falciparum Indochina, OD700, 3 h (AID 1156). The settings on record: higher = more signal, called active from +8 up or from −8 down.
Experiment [16] can be described thus: PSAC antagonists in infected red cells, primary screen, cell-based, P. falciparum Indochina, OD700, 18 h (AID 1157). The settings on record: P. falciparum Indochina infected erythrocytes, osmotic lysis OD700, 18 h; higher = more signal, called active from +8 up or from −8 down.
A short description of experiment [17]: modulators of S6 phosphorylation in cells, primary screen, cell-based, A549, cytoblot, luminescence, serum-stimulated (AID 1158).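 Further: serum-stimulated A549 lung adenocarcinoma cells; signal is phosphorylated S6 detected by cytoblot immunostaining with HRP secondary.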 The settings on record: A549 phospho-S6 cytoblot, 5 h, higher = more signal.
The target of experiment [18] is NADPH oxidase 2 (Homo sapiens) (UniProt P04839). Description: NOX2-dependent H2O2 signal modulators, primary screen, NOX inhibitor project, cell-based, HEK293-NOX2, PMA-stimulated, Amplex Red fluorescence (AID 1159). Further: test concentration not given here. The settings on record: 45 min, higher = more signal, called active from +8 up or from −8 down.
In experiment [19] the target is NADPH oxidase 4 (Homo sapiens) (UniProt Q9NPH5). Description: NOX4-dependent H2O2 signal modulators, primary screen, NOX inhibitor project, cell-based, HEK293-NOX4, tetracycline-induced, Amplex Red fluorescence (AID 1160). The settings on record: 45 min, higher = more signal, called active from +8 up or from −8 down.
The target of experiment [20] is NADPH oxidase 5 (Homo sapiens) (UniProt Q96PH1). Description: NOX5-dependent H2O2 signal modulators, primary screen, NOX inhibitor project, cell-based, HEK293-NOX5, Amplex Red fluorescence (AID 1161). The settings on record: HEK293-NOX5, ionomycin, 45 min, higher = more signal.
Chain of NADPH oxidase 5 (Homo sapiens) (Q96PH1 whole entry, looked up): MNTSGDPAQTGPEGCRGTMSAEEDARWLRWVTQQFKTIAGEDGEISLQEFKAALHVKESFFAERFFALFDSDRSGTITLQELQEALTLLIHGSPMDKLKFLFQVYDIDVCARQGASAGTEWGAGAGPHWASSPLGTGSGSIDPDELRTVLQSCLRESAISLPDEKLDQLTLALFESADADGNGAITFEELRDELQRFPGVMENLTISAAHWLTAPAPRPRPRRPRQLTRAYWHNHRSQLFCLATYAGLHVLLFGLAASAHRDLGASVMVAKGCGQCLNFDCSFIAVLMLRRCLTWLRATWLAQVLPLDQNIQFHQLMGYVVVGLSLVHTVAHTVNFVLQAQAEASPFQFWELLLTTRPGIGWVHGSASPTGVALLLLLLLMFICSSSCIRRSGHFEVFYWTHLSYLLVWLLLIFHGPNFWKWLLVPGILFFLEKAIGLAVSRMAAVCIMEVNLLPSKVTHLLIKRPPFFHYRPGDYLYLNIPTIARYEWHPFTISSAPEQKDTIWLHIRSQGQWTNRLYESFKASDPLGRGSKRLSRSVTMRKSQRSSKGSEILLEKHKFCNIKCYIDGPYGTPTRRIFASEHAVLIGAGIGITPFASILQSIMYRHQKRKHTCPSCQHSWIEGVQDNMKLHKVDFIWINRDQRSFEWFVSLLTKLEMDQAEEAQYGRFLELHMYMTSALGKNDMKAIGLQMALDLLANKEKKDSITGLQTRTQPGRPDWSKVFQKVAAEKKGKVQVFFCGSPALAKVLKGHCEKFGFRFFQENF

Chain of Torsin-1A (Homo sapiens) (O14656 whole entry, looked up): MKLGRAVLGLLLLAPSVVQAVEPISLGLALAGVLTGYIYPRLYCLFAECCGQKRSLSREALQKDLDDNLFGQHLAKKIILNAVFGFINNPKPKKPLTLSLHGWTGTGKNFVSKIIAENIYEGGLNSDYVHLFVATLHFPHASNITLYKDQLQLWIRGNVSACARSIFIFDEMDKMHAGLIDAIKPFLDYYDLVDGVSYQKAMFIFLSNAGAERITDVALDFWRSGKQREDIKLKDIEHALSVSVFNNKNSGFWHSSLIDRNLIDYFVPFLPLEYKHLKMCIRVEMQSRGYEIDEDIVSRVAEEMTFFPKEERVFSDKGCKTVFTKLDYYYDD
Chain of NADPH oxidase 2 (Homo sapiens) (P04839 whole entry, looked up): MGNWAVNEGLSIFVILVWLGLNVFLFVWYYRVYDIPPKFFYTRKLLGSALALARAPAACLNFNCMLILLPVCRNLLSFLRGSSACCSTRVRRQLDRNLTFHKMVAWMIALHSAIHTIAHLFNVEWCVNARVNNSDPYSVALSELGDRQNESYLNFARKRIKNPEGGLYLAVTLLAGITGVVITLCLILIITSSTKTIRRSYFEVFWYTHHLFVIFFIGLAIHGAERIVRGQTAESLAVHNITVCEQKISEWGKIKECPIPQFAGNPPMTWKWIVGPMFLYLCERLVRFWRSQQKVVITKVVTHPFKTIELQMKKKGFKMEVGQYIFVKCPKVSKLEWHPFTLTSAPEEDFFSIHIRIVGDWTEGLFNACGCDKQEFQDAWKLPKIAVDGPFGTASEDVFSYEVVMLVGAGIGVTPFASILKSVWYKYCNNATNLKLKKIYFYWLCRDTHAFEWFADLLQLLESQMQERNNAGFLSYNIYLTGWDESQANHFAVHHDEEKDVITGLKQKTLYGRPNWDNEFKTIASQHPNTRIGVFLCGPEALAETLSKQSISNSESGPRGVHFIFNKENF
Chain of NADPH oxidase 4 (Homo sapiens) (Q9NPH5 whole entry, looked up): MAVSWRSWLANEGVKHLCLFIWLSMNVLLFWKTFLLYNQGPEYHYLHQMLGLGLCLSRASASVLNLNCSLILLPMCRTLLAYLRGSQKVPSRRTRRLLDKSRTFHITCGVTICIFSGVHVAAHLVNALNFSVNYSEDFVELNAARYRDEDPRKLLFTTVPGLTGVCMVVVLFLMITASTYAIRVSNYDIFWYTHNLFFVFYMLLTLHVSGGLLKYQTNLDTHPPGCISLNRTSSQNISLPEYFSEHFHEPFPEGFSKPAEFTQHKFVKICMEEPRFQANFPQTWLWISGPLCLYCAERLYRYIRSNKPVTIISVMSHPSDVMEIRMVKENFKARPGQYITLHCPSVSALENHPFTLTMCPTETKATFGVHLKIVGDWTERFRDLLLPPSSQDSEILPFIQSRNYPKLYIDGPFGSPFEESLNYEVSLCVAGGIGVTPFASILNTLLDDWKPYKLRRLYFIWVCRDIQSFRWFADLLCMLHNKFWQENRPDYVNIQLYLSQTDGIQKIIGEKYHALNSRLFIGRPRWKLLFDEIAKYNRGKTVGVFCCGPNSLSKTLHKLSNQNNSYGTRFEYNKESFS
Chain of Streptavidin (Streptomyces avidinii) (P22629 whole entry, looked up): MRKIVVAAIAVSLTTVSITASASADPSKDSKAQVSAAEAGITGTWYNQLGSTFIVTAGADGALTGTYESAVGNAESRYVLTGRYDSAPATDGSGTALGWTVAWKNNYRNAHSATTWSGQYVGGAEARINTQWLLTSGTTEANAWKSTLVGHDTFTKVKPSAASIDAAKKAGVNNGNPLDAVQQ

Turning to `CC(C)(C)OC(=O)CC[C@@]1(C(=O)NCC(O)CO)N=C(c2ccc(OCCCO)cc2)O[C@@H]1c1ccccc1CN=[N+]=[N-]` (stereo not given in full), the composite z-score in [1] is 0.167; in [6], 1.14; in [7], -0.0021; with Torsin-1A (Homo sapiens) [8] it was 1.48; with Torsin-1A (Homo sapiens) [9], 0.654; in experiment [10], -0.157. Besides, in experiment [12], the composite z-score was 0.258. Also, the z-score is 0.0366 (inactive) in [2]; -0.719 (inactive) in [3]; 1.98 (inactive) in [4]; -0.424 (inactive) in [5]; 0.399 (inactive) in experiment [11]; 25.3 (active) in [13]. Also, the z-score is 5.67 (inactive) in [14]; 0.814 (inactive) in experiment [15]; 0.936 (inactive) in experiment [16]; 0.906 in experiment [17]; 1.18 (inactive) in [18]; 0.87 (inactive) in experiment [19]. The same compound registered a z-score in [20] of 0.416.
For `CN(C)C(=O)[C@@]1(Cc2ccccc2CN=[N+]=[N-])N=C(c2ccc(OCCCO)cc2)O[C@H]1c1ccccc1N=[N+]=[N-]`, the composite z-score in experiment [1] is 0.0168; in [6] it was 1.51; in experiment [7], 0.439; in the experiment with Torsin-1A (Homo sapiens) [8], 0.504; with Torsin-1A (Homo sapiens) [9] it was 1.21; in experiment [10], 0.66. The same compound gave a composite z-score in experiment [12] of 1.48. For the same compound, the z-score in experiment [2] is -4.96 (inactive); in [3] it was -0.638 (inactive); in experiment [4], 1.74 (inactive); in experiment [5], -1.69 (inactive); in experiment [11], -0.383 (inactive); in [13], 29.9 (active). In addition, the z-score was 26.7 (active) in [14]; 2.61 (inactive) in experiment [15]; 6.04 (inactive) in experiment [16]; 1.76 in experiment [17]; -3.42 (inactive) in [18]; -0.18 (inactive) in experiment [19]. Besides, in experiment [20], the z-score is -2.56.
In the case of `COc1ccc(CCNC(=O)[C@@]2(Sc3ccc(C)cc3)CC(=O)N(Cc3ccccc3C(F)(F)F)[C@@H]2c2ccc(CO)cc2I)cc1`, the composite z-score in experiment [1] is -0.0049; in experiment [6] it was -0.975; in [7] it was 0.0714; in the experiment with Torsin-1A (Homo sapiens) [8], -1.13; with Torsin-1A (Homo sapiens) [9], -0.702; in experiment [10], -0.649. The composite z-score in experiment [12] was 0.0701. The z-score was -1.53 (inactive) in experiment [2]; 1.02 (inactive) in experiment [3]; 0.362 (inactive) in [4]; 2.7 (inactive) in experiment [5]; 0.729 (inactive) in [11]; 7.89 (inactive) in experiment [13]. Besides, the z-score in [14] is 1.43 (inactive); in experiment [15], 0.932 (inactive); in [16], 0.844 (inactive); in [17], -0.513; in experiment [18], 0.933 (inactive); in experiment [19], -2.09 (inactive). This compound also yielded a z-score in experiment [20] of 0.713.
Take `CC(C)NC(=O)[C@@]1(C)c2ccccc2C(=O)N(Cc2ccc(OC(F)(F)F)cc2)[C@H]1c1ccc(CO)cc1`: the composite z-score is -0.766 in experiment [1]; -0.933 in experiment [6]; -0.183 in experiment [7]; -2.23 in the experiment with Torsin-1A (Homo sapiens) [8]; 0.492 with Torsin-1A (Homo sapiens) [9]; -0.354 in experiment [10]. In experiment [12], this compound registered a composite z-score of 0.0004. Besides, the z-score in [2] is -1.98 (inactive); in [3], -0.539 (inactive); in experiment [4], -0.411 (inactive); in [5], -1.48 (inactive); in experiment [11], -0.362 (inactive); in [13], 2.96 (inactive). Also, the z-score in experiment [14] was 0.857 (inactive); in experiment [15], 1.89 (inactive); in experiment [16] it was 0.254 (inactive); in experiment [17], 0.0795; in [18], 0.415 (inactive); in experiment [19], -0.667 (inactive). Besides, the z-score in experiment [20] was found to be 1.99.
Regarding `COCCCNC(=O)[C@@]1(Sc2ccc(C)cc2)CC(=O)N(C2Cc3ccccc3C2)[C@@H]1c1ccc(CO)cc1`, the composite z-score is -0.228 in [1]; -1.17 in [6]; -0.327 in experiment [7]; -1.86 with Torsin-1A (Homo sapiens) [8]; -1.35 with Torsin-1A (Homo sapiens) [9]; -1.45 in experiment [10]. This compound also yielded a composite z-score in [12] of 0.0653. Moreover, the z-score was -4.69 (inactive) in [2]; -1.03 (inactive) in experiment [3]; 0.685 (inactive) in experiment [4]; 1.95 (inactive) in [5]; 0.625 (inactive) in experiment [11]; 1.86 (inactive) in experiment [13]. The z-score is -0.562 (inactive) in experiment [14]; 1.03 (inactive) in experiment [15]; -1.78 (inactive) in experiment [16]; 2.12 in experiment [17]; 0.00261 (inactive) in experiment [18]; -0.107 (inactive) in experiment [19]. The same compound had a z-score in [20] of -1.76.
